# Key:
# [1] = target: Sphingosine kinase 1 (Homo sapiens) (UniProt Q9NYA1); details: at 1 µM;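 note: mean SPHK1 inhibition value reported from the GSK PKIS kinase panel screen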
# [2] = target: T1, Sphingosine kinase 2 (Homo sapiens) (UniProt Q9NRA0); details: at 0.1 µM
# T1 sequence (whole entry): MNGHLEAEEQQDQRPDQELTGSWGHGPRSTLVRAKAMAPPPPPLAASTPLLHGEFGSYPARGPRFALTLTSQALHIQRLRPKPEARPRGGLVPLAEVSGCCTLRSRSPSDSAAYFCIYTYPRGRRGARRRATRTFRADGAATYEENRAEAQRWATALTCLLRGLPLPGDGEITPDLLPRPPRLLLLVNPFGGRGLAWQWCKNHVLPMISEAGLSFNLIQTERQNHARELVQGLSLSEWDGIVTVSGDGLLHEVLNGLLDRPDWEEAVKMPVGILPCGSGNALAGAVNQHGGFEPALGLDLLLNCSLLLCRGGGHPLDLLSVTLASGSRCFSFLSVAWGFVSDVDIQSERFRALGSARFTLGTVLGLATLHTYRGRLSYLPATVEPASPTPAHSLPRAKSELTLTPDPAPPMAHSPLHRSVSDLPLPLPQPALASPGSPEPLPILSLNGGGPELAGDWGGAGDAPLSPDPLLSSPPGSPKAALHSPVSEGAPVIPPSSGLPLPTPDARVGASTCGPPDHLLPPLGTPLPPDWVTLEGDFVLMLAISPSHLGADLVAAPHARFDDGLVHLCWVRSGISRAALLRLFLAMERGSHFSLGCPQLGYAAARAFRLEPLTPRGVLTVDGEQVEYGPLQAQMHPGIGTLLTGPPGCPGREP
# [3] = target: T1, Sphingosine kinase 2 (Homo sapiens); details: at 1 µM
# [4] = target: Casein kinase II subunit alpha (Homo sapiens) (UniProt P68400); details: at 0.1 µM
# [5] = target: Casein kinase II subunit alpha (Homo sapiens) (UniProt P68400); details: at 1 µM
# [6] = target: T2, Inhibitor of nuclear factor kappa-B kinase subunit alpha (Homo sapiens) (UniProt O15111); details: at 0.1 µM
# T2 sequence (whole entry): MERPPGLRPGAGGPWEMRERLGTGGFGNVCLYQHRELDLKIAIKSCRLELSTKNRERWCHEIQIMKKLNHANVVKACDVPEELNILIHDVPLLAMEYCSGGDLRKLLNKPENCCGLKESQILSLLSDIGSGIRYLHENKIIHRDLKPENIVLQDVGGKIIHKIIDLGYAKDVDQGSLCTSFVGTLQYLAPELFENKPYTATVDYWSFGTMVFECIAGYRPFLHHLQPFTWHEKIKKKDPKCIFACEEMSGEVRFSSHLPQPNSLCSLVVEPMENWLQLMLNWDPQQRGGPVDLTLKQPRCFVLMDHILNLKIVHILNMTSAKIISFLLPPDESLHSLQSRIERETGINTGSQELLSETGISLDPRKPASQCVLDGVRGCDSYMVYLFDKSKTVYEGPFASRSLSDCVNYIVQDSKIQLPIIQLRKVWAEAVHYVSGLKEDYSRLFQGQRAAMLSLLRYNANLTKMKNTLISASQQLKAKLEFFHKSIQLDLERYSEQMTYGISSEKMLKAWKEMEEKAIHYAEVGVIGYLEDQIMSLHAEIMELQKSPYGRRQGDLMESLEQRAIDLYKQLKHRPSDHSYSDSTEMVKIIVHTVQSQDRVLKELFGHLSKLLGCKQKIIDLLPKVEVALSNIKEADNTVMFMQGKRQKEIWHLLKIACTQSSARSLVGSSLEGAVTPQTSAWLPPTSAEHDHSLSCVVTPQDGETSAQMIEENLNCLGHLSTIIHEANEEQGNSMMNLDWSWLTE
# [7] = target: T2, Inhibitor of nuclear factor kappa-B kinase subunit alpha (Homo sapiens); details: at 1 µM
# [8] = target: T3, Inhibitor of nuclear factor kappa-B kinase subunit beta (Homo sapiens) (UniProt O14920); details: at 0.1 µM
# T3 sequence (whole entry): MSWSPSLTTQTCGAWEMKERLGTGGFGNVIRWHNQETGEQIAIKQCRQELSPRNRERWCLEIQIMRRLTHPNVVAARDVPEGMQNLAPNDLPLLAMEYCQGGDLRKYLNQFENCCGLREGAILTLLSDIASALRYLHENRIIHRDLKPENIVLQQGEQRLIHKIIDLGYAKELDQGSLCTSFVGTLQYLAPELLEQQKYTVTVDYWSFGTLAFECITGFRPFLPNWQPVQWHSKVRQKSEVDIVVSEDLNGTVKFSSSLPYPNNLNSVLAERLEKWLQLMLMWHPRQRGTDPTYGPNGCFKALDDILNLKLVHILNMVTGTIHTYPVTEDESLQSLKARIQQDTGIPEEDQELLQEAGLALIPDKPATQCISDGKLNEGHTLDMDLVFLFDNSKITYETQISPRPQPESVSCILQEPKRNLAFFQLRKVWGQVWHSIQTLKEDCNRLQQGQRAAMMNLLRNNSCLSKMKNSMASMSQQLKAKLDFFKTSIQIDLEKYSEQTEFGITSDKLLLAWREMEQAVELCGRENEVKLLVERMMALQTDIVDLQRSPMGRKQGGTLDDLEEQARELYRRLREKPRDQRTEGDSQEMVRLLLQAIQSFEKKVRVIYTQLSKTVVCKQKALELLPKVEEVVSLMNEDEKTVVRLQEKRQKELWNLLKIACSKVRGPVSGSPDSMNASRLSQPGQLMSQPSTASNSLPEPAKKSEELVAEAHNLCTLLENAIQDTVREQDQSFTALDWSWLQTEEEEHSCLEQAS
# [9] = target: T3, Inhibitor of nuclear factor kappa-B kinase subunit beta (Homo sapiens); details: at 1 µM
# [10] = target: T4, Inhibitor of nuclear factor kappa-B kinase subunit epsilon (Homo sapiens) (UniProt Q14164); details: at 0.1 µM
# T4 sequence (whole entry): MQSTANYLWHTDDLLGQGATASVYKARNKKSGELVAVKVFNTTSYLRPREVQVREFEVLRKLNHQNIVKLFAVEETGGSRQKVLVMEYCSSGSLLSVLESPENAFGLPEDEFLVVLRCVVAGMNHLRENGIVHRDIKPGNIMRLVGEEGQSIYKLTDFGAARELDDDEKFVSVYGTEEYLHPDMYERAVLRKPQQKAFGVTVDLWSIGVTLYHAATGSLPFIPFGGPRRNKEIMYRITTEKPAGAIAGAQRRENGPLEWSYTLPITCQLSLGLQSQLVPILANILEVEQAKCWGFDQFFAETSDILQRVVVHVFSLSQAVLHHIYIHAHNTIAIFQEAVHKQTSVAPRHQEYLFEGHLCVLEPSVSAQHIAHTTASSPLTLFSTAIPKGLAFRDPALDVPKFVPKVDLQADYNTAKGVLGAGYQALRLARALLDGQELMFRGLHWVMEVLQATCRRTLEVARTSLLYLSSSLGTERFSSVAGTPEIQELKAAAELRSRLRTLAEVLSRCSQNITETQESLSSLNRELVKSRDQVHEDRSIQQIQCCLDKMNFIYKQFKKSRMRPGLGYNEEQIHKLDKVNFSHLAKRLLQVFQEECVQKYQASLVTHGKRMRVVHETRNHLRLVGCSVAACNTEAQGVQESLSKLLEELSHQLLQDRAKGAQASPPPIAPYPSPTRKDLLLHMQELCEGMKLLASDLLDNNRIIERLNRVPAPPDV
# [11] = target: T4, Inhibitor of nuclear factor kappa-B kinase subunit epsilon (Homo sapiens); details: at 1 µM
# [12] = target: T5, Serine/threonine-protein kinase Nek1 (Homo sapiens) (UniProt Q96PY6); details: at 0.1 µM
# T5 sequence (whole entry): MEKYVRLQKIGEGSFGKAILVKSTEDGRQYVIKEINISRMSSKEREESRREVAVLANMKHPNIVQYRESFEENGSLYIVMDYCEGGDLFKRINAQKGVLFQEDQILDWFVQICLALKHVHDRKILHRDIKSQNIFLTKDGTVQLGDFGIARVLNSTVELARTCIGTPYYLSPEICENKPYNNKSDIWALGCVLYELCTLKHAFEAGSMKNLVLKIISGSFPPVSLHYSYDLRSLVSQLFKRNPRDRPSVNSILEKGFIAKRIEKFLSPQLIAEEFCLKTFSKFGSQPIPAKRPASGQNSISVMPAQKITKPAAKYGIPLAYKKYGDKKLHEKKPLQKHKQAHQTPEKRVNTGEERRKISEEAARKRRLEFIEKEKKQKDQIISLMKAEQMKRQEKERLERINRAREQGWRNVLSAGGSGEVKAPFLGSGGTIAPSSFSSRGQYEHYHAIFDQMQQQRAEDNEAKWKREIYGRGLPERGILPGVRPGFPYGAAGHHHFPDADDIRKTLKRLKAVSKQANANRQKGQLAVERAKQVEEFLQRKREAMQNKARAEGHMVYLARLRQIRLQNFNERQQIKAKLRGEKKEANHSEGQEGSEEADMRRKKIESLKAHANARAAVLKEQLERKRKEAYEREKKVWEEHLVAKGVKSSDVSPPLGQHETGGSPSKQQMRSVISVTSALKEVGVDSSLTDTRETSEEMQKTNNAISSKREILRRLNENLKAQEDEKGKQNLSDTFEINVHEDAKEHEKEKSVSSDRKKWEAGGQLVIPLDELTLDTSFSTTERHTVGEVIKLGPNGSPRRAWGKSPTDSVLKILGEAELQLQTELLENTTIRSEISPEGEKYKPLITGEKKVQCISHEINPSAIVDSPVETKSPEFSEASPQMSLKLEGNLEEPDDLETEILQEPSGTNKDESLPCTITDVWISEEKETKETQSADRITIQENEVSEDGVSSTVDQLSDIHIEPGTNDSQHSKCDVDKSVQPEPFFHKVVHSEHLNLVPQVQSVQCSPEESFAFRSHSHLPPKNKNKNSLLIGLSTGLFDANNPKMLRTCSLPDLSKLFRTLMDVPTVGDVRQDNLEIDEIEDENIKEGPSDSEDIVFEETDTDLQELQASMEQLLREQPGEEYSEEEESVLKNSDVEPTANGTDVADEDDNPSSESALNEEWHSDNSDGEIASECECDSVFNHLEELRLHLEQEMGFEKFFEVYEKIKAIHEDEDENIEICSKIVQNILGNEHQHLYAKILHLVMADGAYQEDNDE
# [13] = target: T5, Serine/threonine-protein kinase Nek1 (Homo sapiens); details: at 1 µM
# [14] = target: T6, Serine/threonine-protein kinase Nek2 (Homo sapiens) (UniProt P51955); details: at 0.1 µM
# T6 sequence (whole entry): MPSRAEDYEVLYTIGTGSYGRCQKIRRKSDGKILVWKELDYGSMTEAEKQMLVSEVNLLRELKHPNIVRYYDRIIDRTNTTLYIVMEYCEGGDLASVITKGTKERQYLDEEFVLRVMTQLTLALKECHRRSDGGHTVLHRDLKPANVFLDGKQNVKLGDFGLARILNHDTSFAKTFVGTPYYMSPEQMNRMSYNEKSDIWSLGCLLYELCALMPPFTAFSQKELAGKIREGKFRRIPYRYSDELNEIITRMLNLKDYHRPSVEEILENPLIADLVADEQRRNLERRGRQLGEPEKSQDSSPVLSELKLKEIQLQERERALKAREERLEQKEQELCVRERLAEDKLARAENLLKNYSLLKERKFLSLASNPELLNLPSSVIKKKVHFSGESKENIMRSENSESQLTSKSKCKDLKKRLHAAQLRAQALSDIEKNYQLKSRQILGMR
# [15] = target: T6, Serine/threonine-protein kinase Nek2 (Homo sapiens); details: at 1 µM
# [16] = target: Serine/threonine-protein kinase Nek6 (Homo sapiens) (UniProt Q9HC98); details: at 0.1 µM
# [17] = target: Serine/threonine-protein kinase Nek6 (Homo sapiens) (UniProt Q9HC98); details: at 1 µM
# [18] = target: Serine/threonine-protein kinase Nek7 (Homo sapiens) (UniProt Q8TDX7); details: at 0.1 µM
# [19] = target: Serine/threonine-protein kinase Nek7 (Homo sapiens) (UniProt Q8TDX7); details: at 1 µM
# [20] = target: T7, Serine/threonine-protein kinase Nek9 (Homo sapiens) (UniProt Q8TD19); details: at 0.1 µM;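 note: reported value is the mean percent inhibition of NEK9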
# T7 sequence (whole entry): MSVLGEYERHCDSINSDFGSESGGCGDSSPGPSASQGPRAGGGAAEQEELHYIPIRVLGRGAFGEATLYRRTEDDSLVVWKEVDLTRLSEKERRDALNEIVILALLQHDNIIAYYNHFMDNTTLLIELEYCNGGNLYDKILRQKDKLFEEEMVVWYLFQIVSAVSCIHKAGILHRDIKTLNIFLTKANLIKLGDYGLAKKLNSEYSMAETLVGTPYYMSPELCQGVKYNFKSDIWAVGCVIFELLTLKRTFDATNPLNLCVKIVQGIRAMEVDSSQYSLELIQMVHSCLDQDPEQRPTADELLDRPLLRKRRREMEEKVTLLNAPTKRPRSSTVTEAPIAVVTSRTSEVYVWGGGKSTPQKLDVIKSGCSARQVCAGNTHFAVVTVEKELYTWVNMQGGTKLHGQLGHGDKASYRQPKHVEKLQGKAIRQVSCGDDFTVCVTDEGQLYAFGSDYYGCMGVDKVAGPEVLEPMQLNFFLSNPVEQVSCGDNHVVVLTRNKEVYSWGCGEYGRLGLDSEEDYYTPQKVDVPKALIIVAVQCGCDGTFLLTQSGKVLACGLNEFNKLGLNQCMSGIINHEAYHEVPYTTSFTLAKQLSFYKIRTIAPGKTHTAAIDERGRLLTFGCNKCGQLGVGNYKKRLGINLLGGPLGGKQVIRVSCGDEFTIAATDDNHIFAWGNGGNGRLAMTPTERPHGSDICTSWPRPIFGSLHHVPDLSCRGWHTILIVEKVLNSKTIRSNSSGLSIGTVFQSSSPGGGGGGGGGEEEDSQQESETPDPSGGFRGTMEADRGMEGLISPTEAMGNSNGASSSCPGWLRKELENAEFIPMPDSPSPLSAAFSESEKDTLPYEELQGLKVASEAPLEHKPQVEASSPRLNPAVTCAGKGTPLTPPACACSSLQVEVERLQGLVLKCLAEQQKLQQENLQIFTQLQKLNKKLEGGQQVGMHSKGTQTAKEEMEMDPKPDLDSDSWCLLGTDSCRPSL
# Sequence of Serine/threonine-protein kinase Nek6 (Homo sapiens) (Q9HC98 whole entry): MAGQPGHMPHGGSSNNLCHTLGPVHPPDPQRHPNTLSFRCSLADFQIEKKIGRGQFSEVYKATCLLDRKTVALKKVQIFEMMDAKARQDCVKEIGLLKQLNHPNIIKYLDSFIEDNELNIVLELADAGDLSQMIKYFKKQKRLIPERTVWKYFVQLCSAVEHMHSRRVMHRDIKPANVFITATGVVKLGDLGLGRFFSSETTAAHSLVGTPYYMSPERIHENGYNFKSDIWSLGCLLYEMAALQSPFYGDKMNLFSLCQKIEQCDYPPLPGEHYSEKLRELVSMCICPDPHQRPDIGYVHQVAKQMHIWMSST
# Sequence of Casein kinase II subunit alpha (Homo sapiens) (P68400 whole entry, looked up): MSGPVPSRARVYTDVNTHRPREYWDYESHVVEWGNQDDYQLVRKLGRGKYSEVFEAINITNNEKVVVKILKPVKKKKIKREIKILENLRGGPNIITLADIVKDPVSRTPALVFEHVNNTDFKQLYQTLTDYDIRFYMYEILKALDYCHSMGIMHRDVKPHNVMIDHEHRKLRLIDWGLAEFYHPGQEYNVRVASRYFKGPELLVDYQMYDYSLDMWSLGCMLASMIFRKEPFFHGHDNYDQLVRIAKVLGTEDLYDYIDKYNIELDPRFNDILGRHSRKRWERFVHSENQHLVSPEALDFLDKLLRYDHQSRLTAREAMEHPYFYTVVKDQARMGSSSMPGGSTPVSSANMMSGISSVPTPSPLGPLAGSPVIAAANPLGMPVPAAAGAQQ
# Sequence of Serine/threonine-protein kinase Nek7 (Homo sapiens) (Q8TDX7 whole entry, looked up): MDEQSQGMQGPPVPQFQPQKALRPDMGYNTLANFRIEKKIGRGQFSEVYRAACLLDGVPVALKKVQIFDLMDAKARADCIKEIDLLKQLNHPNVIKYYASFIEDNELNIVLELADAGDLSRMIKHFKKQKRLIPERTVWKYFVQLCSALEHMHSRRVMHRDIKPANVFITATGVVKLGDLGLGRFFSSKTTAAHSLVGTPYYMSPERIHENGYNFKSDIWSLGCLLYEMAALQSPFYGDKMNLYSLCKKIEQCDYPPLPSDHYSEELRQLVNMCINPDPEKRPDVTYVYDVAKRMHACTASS
# Sequence of Sphingosine kinase 1 (Homo sapiens) (Q9NYA1 whole entry): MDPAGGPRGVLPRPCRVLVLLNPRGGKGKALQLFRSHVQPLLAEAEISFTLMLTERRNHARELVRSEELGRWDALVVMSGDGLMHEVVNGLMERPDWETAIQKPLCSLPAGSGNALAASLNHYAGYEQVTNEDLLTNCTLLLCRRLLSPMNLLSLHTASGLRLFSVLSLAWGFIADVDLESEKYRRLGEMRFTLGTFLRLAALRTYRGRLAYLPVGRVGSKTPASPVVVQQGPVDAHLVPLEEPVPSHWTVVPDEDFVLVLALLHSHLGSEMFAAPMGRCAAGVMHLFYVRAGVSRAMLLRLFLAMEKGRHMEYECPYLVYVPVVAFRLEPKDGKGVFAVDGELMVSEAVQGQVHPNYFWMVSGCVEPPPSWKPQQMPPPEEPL
SMILES,inhibition [1] [%],inhibition [2] [%],inhibition [3] [%],inhibition [4] [%],inhibition [5] [%],inhibition [6] [%],inhibition [7] [%],inhibition [8] [%],inhibition [9] [%],inhibition [10] [%],inhibition [11] [%],inhibition [12] [%],inhibition [13] [%],inhibition [14] [%],inhibition [15] [%],inhibition [16] [%],inhibition [17] [%],inhibition [18] [%],inhibition [19] [%],inhibition [20] [%]
NS(=O)(=O)c1cccc(Nc2cc(-c3ccc(F)cc3)n[nH]2)c1,-0.2,0.87,-0.06,5.22,13.6,4.35,11.3,5.51,4.5,8.55,8.08,1.79,3.87,4.43,6.1,2.48,6.59,4.33,4.76,10.6
Nc1nccc(-c2c(-c3ccc(F)cc3)ncn2CCCN2CCOCC2)n1,-6.06,-0.3,0.84,2.78,4.35,3.83,5.27,6.3,5.49,4.76,5.9,2.11,3.63,4.66,5.54,3.27,0.28,5.79,4.4,9.19
